High-throughput results from PubChem BioAssay.
DENV2 CPE rescue – DENV2-induced cell death inhibition; DENV2-infected cells, cytopathic effect rescue, plate reader; CPE inhibition, % at 9.99 µM; 350,000 compounds, 1.7% hits; in the data active = CPE inhibition above about 20%, passing the limit was not always enough; inconclusive = no clear call, values can overlap the other calls; tested in BHK-21 cells;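 note: 0% = median of neutral control wells and 100% = median of positive control wells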
PDI inh – inhibitors of human protein disulfide isomerase; P07237; PDI insulin aggregation turbidity, A650, 90 min; inhibition, % at 10 µM; 350,000 compounds, 0.052% hits; AID 588391;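 active = mean inhibition across replicates of 30% or more, whatever share of single replicates reach that level; inconclusive = mean inhibition below 30% while every single replicate reaches 30%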
AF4-AF9 inh – MLL-AF4/AF9 protein interaction inhibition; AlphaScreen, biotin-AF4 peptide binding to FLAG-AF9; inhibition, % at 10 µM; 350,000 compounds, 0.47% hits;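 active = every replicate reaching a set inhibition limit, whatever the replicate mean, cut at about 25% in these data; inconclusive = mean inhibition reaches that limit but some replicates miss it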;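 note: 0% = plate neutral control median and 100% = total signal loss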
Target sequence (P42568 whole entry, looked up): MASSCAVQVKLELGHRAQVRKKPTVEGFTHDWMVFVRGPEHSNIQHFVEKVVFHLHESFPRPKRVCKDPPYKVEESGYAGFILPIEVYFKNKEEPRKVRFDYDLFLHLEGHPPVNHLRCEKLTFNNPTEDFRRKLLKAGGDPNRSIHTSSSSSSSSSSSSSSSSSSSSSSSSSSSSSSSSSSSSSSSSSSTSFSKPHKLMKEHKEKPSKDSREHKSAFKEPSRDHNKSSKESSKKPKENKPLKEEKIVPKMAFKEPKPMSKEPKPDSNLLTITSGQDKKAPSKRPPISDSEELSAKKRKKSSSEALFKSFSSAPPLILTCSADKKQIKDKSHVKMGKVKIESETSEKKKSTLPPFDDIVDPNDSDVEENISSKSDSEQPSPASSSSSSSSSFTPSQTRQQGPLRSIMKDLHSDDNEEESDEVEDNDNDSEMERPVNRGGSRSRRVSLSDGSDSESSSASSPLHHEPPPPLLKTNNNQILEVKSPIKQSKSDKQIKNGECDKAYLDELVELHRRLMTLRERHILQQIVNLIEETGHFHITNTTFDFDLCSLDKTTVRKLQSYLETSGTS
ERAP1 HTS inh – inhibitors of human ERAP1 aminopeptidase | AID 652197 | Q9NZ08 | recombinant ERAP1, Leu-AMC fluorescence, 60 min | inhibition, % at 10.7 µM | 340,000 compounds, 0.15% hits;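 active = mean replicate inhibition of at least 30%, or all replicates individually reaching that 30% level; inactive = mean below 30% and not every replicate reaching it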;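 note: 0% = neutral control wells and 100% = L-leucinethiol positive control wells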
ERp5 inh – blocks human ERp5 reductase activity on insulin | Q15084 | AID 651711 | 350,000 compounds, 0.05% hits | ERp5 insulin aggregation, absorbance 650 nm, 90 min | inhibition, % at 9.99 µM;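 active = mean replicate inhibition above about 25%, with every replicate also reaching it, limit read from the data, passing the limit was not always enough; inconclusive = only one of those two criteria met; inactive = neither criterion met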
The depositor's hits bear a star; ? = inconclusive; / = no result shown; ! = a repeat was not active. This is a sample that favours compounds with a hit; in the whole collection about 1.8% have one here.

SMILES | DENV2 CPE rescue | PDI inh | AF4-AF9 inh | ERAP1 HTS inh | ERp5 inh
Cc1ccc(S(=O)(=O)N2C[C@@H](O)COC[C@@H]3O[C@H](CC(=O)NCCN4CCCCC4)CC[C@H]32)cc1 | 4 | / | -3 | 2 | 2
COCC(=O)N1CC[C@H]2[C@H](CO)Nc3ccc(C#Cc4ccc(OC)cc4)cc3[C@H]21 | 29* | / | 23 | 0 | 2
C[C@H](CO)N1C[C@H](C)[C@H](CN(C)Cc2ccccn2)Oc2cc(C#C[C@@H](C)O)ccc2S1(=O)=O | 0 | / | 2 | -1 | 0
C[C@H](CO)N1C[C@H](C)[C@@H](CN(C)Cc2ccc(C(F)(F)F)cc2)Oc2ccc(NS(=O)(=O)c3cn(C)cn3)cc2CC1=O | -6 | / | -2 | -2 | -4
COCC#Cc1cnc2c(c1)C(=O)N([C@@H](C)CO)C[C@H](C)[C@@H](CN(C)Cc1ccc(-c3ccccc3)cc1)O2 | 8 | / | 17 | / | /
CC(=O)N1[C@@H]2c3ccc(C4=CCCCC4)c(=O)n3C[C@@H]2[C@@H](CO)[C@@H]1C(=O)N1CCCCC1 | 0 | / | -2 | 3 | 5
Cc1ccc(C(=O)Nc2ccc(CN3CCCCC3)cc2)c(C)c1 | 35* | 3 | 2 | -1 | -5
Cc1c(C(=O)N(Cc2ccc(N(C)C)cc2)CC2CCCO2)oc2ccccc12 (stereo unspecified) | -10 | -3 | 19 | -1 | 1
CN1c2ccc(-c3cccc(C#N)c3)cc2[C@@H]2[C@@H](CCN2C(=O)Nc2cc(F)ccc2F)[C@@H]1CO | 16 | / | 5 | 1 | 2
COc1ccc(S(=O)(=O)N[C@H]2CC[C@@H](CC(=O)N3CCN(c4ccccc4)CC3)O[C@@H]2CO)cc1 | -7 | / | -1 | 1 | -4
CCC[N+](CC#Cc1ccccc1)(CCC)CC(=O)OC | / | 2 | / | / | /
C[C@@H]1CN([C@@H](C)CO)C(=O)Cc2cc(NC(=O)Nc3cccc4ccccc34)ccc2O[C@H]1CN(C)C(=O)Nc1cccc2ccccc12 | 45* | / | -2 | -2 | -3
CCOC(=O)c1ccc(N=c2scc(C)n2CC)cc1 | -7 | -2 | 26* | 9 | 0
COc1ccccc1CN1CC(C(=O)NCCCc2ccc(F)cc2)CCC1=O (stereo unspecified) | 12 | 1 | 42* | -2 | -3
COCC(=O)N(C)C[C@H]1Oc2ncc(Br)cc2C(=O)N([C@H](C)CO)C[C@H]1C | 2 | / | -1 | 3 | 1
C[C@H](CO)N1C[C@H](C)[C@@H](CN(C)C(=O)Nc2ccc(C(F)(F)F)cc2)Oc2ccc(NC(=O)Nc3cccc4ccccc34)cc2CC1=O | -9 | / | 2 | -3 | -1
Cn1cnc(CCNC(=O)C[C@H]2CC[C@@H]3[C@H](COC[C@H](O)CN3C(=O)Nc3ccc(C(F)(F)F)cc3)O2)c1 | 0 | / | / | / | /
O=C(Nc1ccn(CC(=O)N2CCN(c3ccccn3)CC2)c(=O)n1)OCc1ccccc1 | 119* | -4 | 4 | / | -2
CCCC(=O)Nc1ccc2c(c1)OC[C@H](C)N(Cc1ccc(-c3ccccn3)cc1)C[C@@H](C)[C@H](OC)CN(C)C2=O | 1 | / | -4 | -3 | -5
COc1ccccc1/C=C/C(=O)c1ccccc1 | -5 | 1 | -1 | 0 | -1
CC(=O)N1[C@H](CO)[C@@H](c2ccccc2)C12CN(C(=O)c1ccc3c(c1)OCO3)C2 | 55* | / | -1 | -4 | 1
O=C1NC[C@@H](CCCCN2CCN(Cc3ccccc3)C(=O)C2=O)N(CCC2CCCCC2)C1=O | 21* | / | -1 | -1 | 3
O=C(/C=C/c1cccs1)Nc1scc(-c2ccccc2)c1C(=O)O | 1 | 1 | 27* | 1 | 3
O=C(C[C@H]1CC[C@H](NS(=O)(=O)c2cccc(F)c2)[C@@H](CO)O1)N1CCCCC1 | 2 | / | -2 | -3 | -5
N#C[C@@H]1[C@H](c2ccc(C3=CCCCC3)cc2)[C@H](CO)N1C(=O)c1cccc(F)c1 | -2 | / | 1 | -4 | 2
SMILES | DENV2 CPE rescue | PDI inh | AF4-AF9 inh | ERAP1 HTS inh | ERp5 inh
CCN(C[C@H]1N[C@@](CC)(C(=O)OC)[C@H]2C(=O)N(C)C(=O)[C@@H]12)S(=O)(=O)c1ccc(C(C)(C)C)cc1 | 4 | -8 | -1 | -5 | 4
OCC[C@H]1C[C@@H](O)[C@H](O)[C@@]2(Cc3ccccc3CCO2)O1 | 23* | -2 | -19 | -2 | 4
CCCC(=O)N1CC2(C1)CN(C(=O)C1CCC1)[C@@H](CO)c1[nH]c3cc(OC)ccc3c12 | 13 | / | 5 | 1 | -2
COc1ccc(CN(C)C[C@H]2Oc3ccc(NS(=O)(=O)c4c(C)noc4C)cc3C(=O)N([C@H](C)CO)C[C@H]2C)cc1 | 29* | / | 1 | 2 | 1
COc1ccc2c3c(n(C)c2c1)[C@H](CO)NCC31CN(CC2CC2)C1 | 0 | / | 19 | -2 | -12
COc1cccc(-c2ccc3c(c2)[C@H]2[C@H](CCN2C(=O)c2ccccc2F)[C@@H](CO)N3C)c1 | -5 | / | / | / | 4
Cc1c(OCC(=O)N(C)c2ccccc2)ccc2c3c(c(=O)oc12)CCC3 | ? | 7 | 32* | 1 | 1
CCOC(=O)N1CCN(CCC(=O)Nc2ccc(C)c(Br)c2)CC1 | / | 18 | / | / | /
COc1ccc(C(CNC(=O)COc2cc(C)ccc2Cl)N2CCCCC2)cc1 (stereo unspecified) | 37* | -3 | 1 | 3 | 12
CCCCCC(=O)N1C[C@@H](n2cc(C3CC3)nn2)[C@H](O)C[C@@H]1c1ccccc1 | 25* | 5 | 0 | -1 | 1
CC(/C=C1\SC(=S)N(C(C(=O)O)c2ccccc2)C1=O)=C\c1ccccc1 (stereo unspecified) | -5 | -1 | -1 | 30* | 2
O=C(NCC[C@H]1CC[C@H](NS(=O)(=O)c2ccc(Cl)cc2)[C@@H](CO)O1)Nc1ccc(F)cc1 | 18 | / | 27* | 4 | 3
C[C@H](CO)N1C[C@H](C)[C@H](CN(C)C(=O)CN(C)C)Oc2cc(C#CC(C)(C)O)ccc2S1(=O)=O | 9 | / | -6 | 0 | 1
C[C@H](CO)N1C[C@H](C)[C@@H](CN(C)C(=O)C2CCCCC2)OCCCC[C@H](C)Oc2ccc(NC(=O)Nc3cccc4ccccc34)cc2C1=O | 14 | / | -4 | -2 | 3
C[C@H]1CN([C@@H](C)CO)C(=O)c2cccc(NC(=O)Nc3ccc(C(F)(F)F)cc3)c2O[C@@H]1CN(C)C(=O)Nc1ccc(F)cc1 | 0 | -6 | 3 | 1 | 0
C[C@H]1CCCCO[C@H](CN(C)C(=O)Nc2ccc(F)cc2)[C@@H](C)CN([C@@H](C)CO)C(=O)c2cc(NC(=O)Nc3ccc4c(c3)OCO4)ccc2O1 | 10 | 2 | 32*! | 3 | -2
COc1cc(CCCN[C@H](CN)Cc2ccccc2)cc(OC)c1OC | / | 0 | / | / | /
